This is an account of results in paper PMC11006913.

Substitutions are numbered along the chain they refer to.

In the first assay the target is T1, NKX2-4 (Homo sapiens, UniProt Q9H2Z4 175-261, P217L).
T1 sequence: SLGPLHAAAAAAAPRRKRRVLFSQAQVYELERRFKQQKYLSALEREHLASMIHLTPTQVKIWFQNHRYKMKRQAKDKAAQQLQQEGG
Briefly: PBM; 200 nM protein, PBS. Conditions: dsDNA, one strand shown.
On to AAGTACTC, for which the binding signal is 12.7 upbm affinity estimate (log intensity, higher = more binding, comparable within an allelic series).
Regarding CACTTGAC, the binding signal was 12.7 upbm affinity estimate (log intensity, higher = more binding, comparable within an allelic series).
ATTAAGTG: the binding signal was 12.5 upbm affinity estimate (log intensity, higher = more binding, comparable within an allelic series).
Still for that read-out and setting: then AGCACTTA, with 12.6 upbm affinity estimate (log intensity, higher = more binding, comparable within an allelic series).
The same measure, in the same setting: then ACACTTAA, with 12.6 upbm affinity estimate (log intensity, higher = more binding, comparable within an allelic series); and AGTACTTA, with 12.6 upbm affinity estimate (log intensity, higher = more binding, comparable within an allelic series).
The same measure, in the same setting: then CACTTAAA, with 12.7 upbm affinity estimate (log intensity, higher = more binding, comparable within an allelic series).
In the case of CAAGTGGC, the binding signal is 12.4 upbm affinity estimate (log intensity, higher = more binding, comparable within an allelic series).
Regarding GTACTTCA, the binding signal was 12.7 upbm affinity estimate (log intensity, higher = more binding, comparable within an allelic series).
Same read-out and setting: then CTCAAGTA, with 12.7 upbm affinity estimate (log intensity, higher = more binding, comparable within an allelic series); and AGTACTTG, with 12.5 upbm affinity estimate (log intensity, higher = more binding, comparable within an allelic series).
Same read-out and setting: then ACAAGTGG, with 12.6 upbm affinity estimate (log intensity, higher = more binding, comparable within an allelic series).
The same measure, in the same setting: then CCACTTAA, with 12.8 upbm affinity estimate (log intensity, higher = more binding, comparable within an allelic series); and ATAAGTGG, with 12.8 upbm affinity estimate (log intensity, higher = more binding, comparable within an allelic series); and AACCACTT, with 12.7 upbm affinity estimate (log intensity, higher = more binding, comparable within an allelic series).
Consider CCACTTGA, for which the binding signal was 12.9 upbm affinity estimate (log intensity, higher = more binding, comparable within an allelic series).
Same read-out and setting: the same measure for CACTTATC: 12.7 upbm affinity estimate (log intensity, higher = more binding, comparable within an allelic series); for AAGTACTT: 12.9 upbm affinity estimate (log intensity, higher = more binding, comparable within an allelic series).
In the case of ACACTTGA, the binding signal was 12.7 upbm affinity estimate (log intensity, higher = more binding, comparable within an allelic series).
Same read-out and setting: the same measure for CCCACTTA: 12.7 upbm affinity estimate (log intensity, higher = more binding, comparable within an allelic series); for CCACTCAA: 12.6 upbm affinity estimate (log intensity, higher = more binding, comparable within an allelic series).
On the same count and under the same terms, the same measure for GGTACTTA: 12.6 upbm affinity estimate (log intensity, higher = more binding, comparable within an allelic series); for AAGTGGCT: 12.5 upbm affinity estimate (log intensity, higher = more binding, comparable within an allelic series).
Still for that read-out and setting: then AAGCACTT, with 12.6 upbm affinity estimate (log intensity, higher = more binding, comparable within an allelic series).
As to AAGTGGAT, the binding signal is 12.5 upbm affinity estimate (log intensity, higher = more binding, comparable within an allelic series).
AAGTGGAG: the binding signal is 12.4 upbm affinity estimate (log intensity, higher = more binding, comparable within an allelic series).
Same read-out and setting: the same measure for AAGTGGTA: 12.4 upbm affinity estimate (log intensity, higher = more binding, comparable within an allelic series); for ACCACTTG: 12.6 upbm affinity estimate (log intensity, higher = more binding, comparable within an allelic series); for CCACTTAG: 12.7 upbm affinity estimate (log intensity, higher = more binding, comparable within an allelic series).
The same measure, in the same setting: the same measure for GGCACTTA: 12.7 upbm affinity estimate (log intensity, higher = more binding, comparable within an allelic series); for ACTTAAGT: 12.5 upbm affinity estimate (log intensity, higher = more binding, comparable within an allelic series).
On the same count and under the same terms, then CCACTTAC, with 12.6 upbm affinity estimate (log intensity, higher = more binding, comparable within an allelic series); and CACTTAAC, with 12.5 upbm affinity estimate (log intensity, higher = more binding, comparable within an allelic series); and AAGTACCC, with 12.4 upbm affinity estimate (log intensity, higher = more binding, comparable within an allelic series).
For the sequence TAAGTGTA, the binding signal is 12.4 upbm affinity estimate (log intensity, higher = more binding, comparable within an allelic series).
Same read-out and setting: then GCACTTCA, with 12.6 upbm affinity estimate (log intensity, higher = more binding, comparable within an allelic series); and AACACTTA, with 12.5 upbm affinity estimate (log intensity, higher = more binding, comparable within an allelic series); and CACTTATG, with 12.6 upbm affinity estimate (log intensity, higher = more binding, comparable within an allelic series).
On to GTACTTGA, for which the binding signal is 12.8 upbm affinity estimate (log intensity, higher = more binding, comparable within an allelic series).
The same measure, in the same setting: the same measure for CACTTAAG: 12.7 upbm affinity estimate (log intensity, higher = more binding, comparable within an allelic series).

In another assay the target is T2, NKX2-4 (Homo sapiens, UniProt Q9H2Z4 175-261, T231S).
T2 sequence: T1 sequence with L43P, T57S
Kind of assay: PBM; 200 nM protein, PBS. To be noted: dsDNA, one strand shown.
For AAGTACTC, the binding signal is 13.1 upbm affinity estimate (log intensity, higher = more binding, comparable within an allelic series).
Still for that read-out and setting: then CACTTGAC, with 13.1 upbm affinity estimate (log intensity, higher = more binding, comparable within an allelic series); and ATTAAGTG, with 12.9 upbm affinity estimate (log intensity, higher = more binding, comparable within an allelic series).
Still for that read-out and setting: then AGCACTTA, with 13 upbm affinity estimate (log intensity, higher = more binding, comparable within an allelic series); and ACACTTAA, with 13 upbm affinity estimate (log intensity, higher = more binding, comparable within an allelic series).
Still for that read-out and setting: the same measure for AGTACTTA: 13.1 upbm affinity estimate (log intensity, higher = more binding, comparable within an allelic series); for CACTTAAA: 13.1 upbm affinity estimate (log intensity, higher = more binding, comparable within an allelic series); for CAAGTGGC: 12.8 upbm affinity estimate (log intensity, higher = more binding, comparable within an allelic series).
With GTACTTCA, the binding signal is 13.1 upbm affinity estimate (log intensity, higher = more binding, comparable within an allelic series).
Regarding CTCAAGTA, the binding signal is 13.1 upbm affinity estimate (log intensity, higher = more binding, comparable within an allelic series).
The same measure, in the same setting: the same measure for AGTACTTG: 12.9 upbm affinity estimate (log intensity, higher = more binding, comparable within an allelic series); for ACAAGTGG: 13.1 upbm affinity estimate (log intensity, higher = more binding, comparable within an allelic series).
Take CCACTTAA: the binding signal is 13.2 upbm affinity estimate (log intensity, higher = more binding, comparable within an allelic series).
For ATAAGTGG, the binding signal was 13.2 upbm affinity estimate (log intensity, higher = more binding, comparable within an allelic series).
On the same count and under the same terms, the same measure for AACCACTT: 13.1 upbm affinity estimate (log intensity, higher = more binding, comparable within an allelic series); for CCACTTGA: 13.3 upbm affinity estimate (log intensity, higher = more binding, comparable within an allelic series); for CACTTATC: 13 upbm affinity estimate (log intensity, higher = more binding, comparable within an allelic series).
The same measure, in the same setting: the same measure for AAGTACTT: 13.3 upbm affinity estimate (log intensity, higher = more binding, comparable within an allelic series); for ACACTTGA: 13.2 upbm affinity estimate (log intensity, higher = more binding, comparable within an allelic series).
Turning to CCCACTTA, the binding signal was 13 upbm affinity estimate (log intensity, higher = more binding, comparable within an allelic series).
For CCACTCAA, the binding signal was 13.1 upbm affinity estimate (log intensity, higher = more binding, comparable within an allelic series).
Still for that read-out and setting: then GGTACTTA, with 13 upbm affinity estimate (log intensity, higher = more binding, comparable within an allelic series).
Still for that read-out and setting: then AAGTGGCT, with 12.9 upbm affinity estimate (log intensity, higher = more binding, comparable within an allelic series); and AAGCACTT, with 12.9 upbm affinity estimate (log intensity, higher = more binding, comparable within an allelic series).
For the sequence AAGTGGAT, the binding signal is 12.8 upbm affinity estimate (log intensity, higher = more binding, comparable within an allelic series).
On the same count and under the same terms, then AAGTGGAG, with 12.7 upbm affinity estimate (log intensity, higher = more binding, comparable within an allelic series); and AAGTGGTA, with 12.9 upbm affinity estimate (log intensity, higher = more binding, comparable within an allelic series); and ACCACTTG, with 13 upbm affinity estimate (log intensity, higher = more binding, comparable within an allelic series).
Same read-out and setting: the same measure for CCACTTAG: 13 upbm affinity estimate (log intensity, higher = more binding, comparable within an allelic series).
Same read-out and setting: then GGCACTTA, with 13.1 upbm affinity estimate (log intensity, higher = more binding, comparable within an allelic series); and ACTTAAGT, with 12.9 upbm affinity estimate (log intensity, higher = more binding, comparable within an allelic series); and CCACTTAC, with 12.9 upbm affinity estimate (log intensity, higher = more binding, comparable within an allelic series).
As to CACTTAAC, the binding signal was 12.9 upbm affinity estimate (log intensity, higher = more binding, comparable within an allelic series).
Still for that read-out and setting: the same measure for AAGTACCC: 12.9 upbm affinity estimate (log intensity, higher = more binding, comparable within an allelic series); for TAAGTGTA: 12.8 upbm affinity estimate (log intensity, higher = more binding, comparable within an allelic series); for GCACTTCA: 13 upbm affinity estimate (log intensity, higher = more binding, comparable within an allelic series).
On the same count and under the same terms, then AACACTTA, with 12.8 upbm affinity estimate (log intensity, higher = more binding, comparable within an allelic series).
On the same count and under the same terms, then CACTTATG, with 13 upbm affinity estimate (log intensity, higher = more binding, comparable within an allelic series); and GTACTTGA, with 13.2 upbm affinity estimate (log intensity, higher = more binding, comparable within an allelic series).
As for CACTTAAG, the binding signal was 13 upbm affinity estimate (log intensity, higher = more binding, comparable within an allelic series).

Another assay has as its target T3, NKX2-4 (Homo sapiens, UniProt Q9H2Z4 175-261).
T3 sequence: T1 sequence with L43P
Kind of assay: PBM; 200 nM protein, PBS. To be noted: dsDNA, one strand shown.
Turning to AAGTACTC, the binding signal was 12.6 upbm affinity estimate (log intensity, higher = more binding, comparable within an allelic series).
Still for that read-out and setting: then CACTTGAC, with 12.6 upbm affinity estimate (log intensity, higher = more binding, comparable within an allelic series); and ATTAAGTG, with 12.4 upbm affinity estimate (log intensity, higher = more binding, comparable within an allelic series).
The same measure, in the same setting: the same measure for AGCACTTA: 12.5 upbm affinity estimate (log intensity, higher = more binding, comparable within an allelic series).
Turning to ACACTTAA, the binding signal was 12.5 upbm affinity estimate (log intensity, higher = more binding, comparable within an allelic series).
On the same count and under the same terms, the same measure for AGTACTTA: 12.5 upbm affinity estimate (log intensity, higher = more binding, comparable within an allelic series).
On the same count and under the same terms, then CACTTAAA, with 12.6 upbm affinity estimate (log intensity, higher = more binding, comparable within an allelic series); and CAAGTGGC, with 12.3 upbm affinity estimate (log intensity, higher = more binding, comparable within an allelic series); and GTACTTCA, with 12.6 upbm affinity estimate (log intensity, higher = more binding, comparable within an allelic series).
Consider CTCAAGTA, for which the binding signal was 12.6 upbm affinity estimate (log intensity, higher = more binding, comparable within an allelic series).
Regarding AGTACTTG, the binding signal was 12.4 upbm affinity estimate (log intensity, higher = more binding, comparable within an allelic series).
Same read-out and setting: then ACAAGTGG, with 12.5 upbm affinity estimate (log intensity, higher = more binding, comparable within an allelic series); and CCACTTAA, with 12.7 upbm affinity estimate (log intensity, higher = more binding, comparable within an allelic series).
On the same count and under the same terms, then ATAAGTGG, with 12.7 upbm affinity estimate (log intensity, higher = more binding, comparable within an allelic series); and AACCACTT, with 12.6 upbm affinity estimate (log intensity, higher = more binding, comparable within an allelic series); and CCACTTGA, with 12.8 upbm affinity estimate (log intensity, higher = more binding, comparable within an allelic series).
Same read-out and setting: then CACTTATC, with 12.5 upbm affinity estimate (log intensity, higher = more binding, comparable within an allelic series); and AAGTACTT, with 12.7 upbm affinity estimate (log intensity, higher = more binding, comparable within an allelic series); and ACACTTGA, with 12.6 upbm affinity estimate (log intensity, higher = more binding, comparable within an allelic series).
Turning to CCCACTTA, the binding signal is 12.6 upbm affinity estimate (log intensity, higher = more binding, comparable within an allelic series).
